The values below come from PubChem BioAssay (EPA / NIEHS).

Records with an inconclusive call do not appear. Active and inactive are the calls of the source. Rule for the calls, unless noted: active = hit-call score of the fitted dose curve at least 0.9, where 1 is the maximum; inactive = score below 0.9.

One may read the AC50 as the concentration giving half of the maximal activity seen.

The target of assay [1] is human Vitamin D Receptor (VDR), VDR (gene 7421) (UniProt P11473). As to the kind of experiment: ATG_VDR_TRANS: Attagene TRANS-FACTORIAL HepG2 Assay for human Vitamin D Receptor (VDR) (AID 2283022; active = hit-call score of the fitted dose curve at least 0.9, where 1 is the maximum). Put shortly: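 HepG2 cells were transiently transfected with GAL4-UAS reporter units and a chimeric VDR-Gal4 construct, then dosed for 24 hours. Reporter mRNA was quantified by RT-PCR, fluorescent labeling, HpaI digestion and capillary electrophoresis; gain of signal analysed vs DMSO.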
Chain of human Vitamin D Receptor (VDR), VDR (gene 7421) (P11473 whole entry, looked up, the tested form may be a part): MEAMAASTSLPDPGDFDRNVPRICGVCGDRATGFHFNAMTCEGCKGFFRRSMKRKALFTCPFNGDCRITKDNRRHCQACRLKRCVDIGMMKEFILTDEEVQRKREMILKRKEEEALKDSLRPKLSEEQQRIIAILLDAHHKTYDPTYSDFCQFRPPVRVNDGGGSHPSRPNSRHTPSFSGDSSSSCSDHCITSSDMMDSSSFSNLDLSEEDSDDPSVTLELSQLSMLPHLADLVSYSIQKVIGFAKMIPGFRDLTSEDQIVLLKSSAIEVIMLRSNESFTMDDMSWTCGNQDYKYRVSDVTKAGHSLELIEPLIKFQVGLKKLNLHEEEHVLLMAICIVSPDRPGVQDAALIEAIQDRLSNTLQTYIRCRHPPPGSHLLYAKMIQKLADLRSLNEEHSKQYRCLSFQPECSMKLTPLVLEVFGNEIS

Assay [2] can be described thus: BSK_3C_SRB: Viability Assessment in the BioMAP Diversity Plus: 3C Assay (AID 2283023).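 Note: fitted both ways against DMSO so a hit may be signal rise or drop.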 As to conditions: primary human endothelial cells (HUVEC). Put shortly: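 Human umbilical vein endothelial cells in the 3C system, treated 24 h. Total protein measured by 0.1% sulforhodamine B staining after 10% TCA fixation, read at 560 nm; bidirectional fit versus DMSO.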
Read-out in assay [3]: Matrix Metallopeptidase 1 (MMP1), MMP1 (gene 4312)
As to the kind of experiment: BSK_BE3C_MMP1: BioMAP Diversity Plus: BE3C Assay for Matrix Metallopeptidase 1 (MMP1) Biomarker Activity (AID 2283024). As to conditions: primary human bronchial epithelial cells; actives raise or lower the signal. Put shortly:
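MMP1 signal, measured by ELISA after a 24 h chemical exposure of human primary bronchial epithelial cells, is analysed with bidirectional fitting using DMSO as negative control.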

Assay [4] in a line: BSK_3C_Vis: BioMAP Diversity Plus: 3C Assay for Morphology Visualization (AID 2283025).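 Note: fitted both ways so gain or loss versus DMSO counts.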 The note with it: primary human endothelial cells (HUVEC). The essentials: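 Morphology read by light microscopy serves as a background control for the multiplexed 3C assay in human umbilical vein endothelial cells, taken 24 h after dosing, with DMSO as the negative control and bidirectional curve fitting.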

Read-out in assay [5]: Pselectin, SELP (gene 6403)
As to the kind of experiment: BSK_4H_Pselectin: BioMAP Diversity Plus: 4H Assay for Pselectin Biomarker Activity (AID 2283026). As to conditions: primary human endothelial cells (HUVEC); actives raise or lower the signal. The essentials:
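Endothelial primary cells (human umbilical vein) are dosed, incubated 24 h, and assayed for surface P-selectin by ELISA; responses in either direction are fitted relative to the DMSO negative control.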

Assay [6] can be described thus: BSK_4H_SRB: Viability Assessment in the BioMAP Diversity Plus: 4H Assay (AID 2283027).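 For AC50: curves fitted both ways versus DMSO so AC50 may be loss or gain.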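 Note: cells exposed to compound for 24 h before staining.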 As to conditions: primary human endothelial cells (HUVEC). The essentials:
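Cytotoxicity read-out in primary human endothelial cells: after 24 h compound exposure, cells were TCA-fixed (10%), stained with 0.1% SRB and absorbance taken at 560 nm. Values fitted in both directions relative to DMSO.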

A short description of assay [7]: BSK_BE3C_SRB: Viability Assessment in the BioMAP Diversity Plus: BE3C Assay (AID 2283028).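 For AC50: fitted both ways so AC50 may mark signal gain or loss versus DMSO.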 The note with it: primary human bronchial epithelial cells. Put shortly: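 Human bronchial epithelial primary cells in confluent culture, 24 h after chemical dosing; total protein by 0.1% SRB staining after 10% TCA fixation, read at 560 nm. Bidirectional fitting versus DMSO baseline.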

Read-out in assay [8]: Thrombomodulin, THBD (gene 7056)
As to the kind of experiment: BSK_3C_Thrombomodulin: BioMAP Diversity Plus: 3C Assay for Thrombomodulin Biomarker Activity (AID 2283029). The note with it: primary human endothelial cells (HUVEC); actives raise or lower the signal. The essentials: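 Endothelial cells from umbilical vein are dosed with test chemical and incubated 24 h. Thrombomodulin is then quantified by ELISA, with DMSO serving as negative control and activity baseline.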

Read-out in assay [9]: Urokinase-type plasminogen activator receptor (uPAR), PLAUR (gene 5329)
As to the kind of experiment: BSK_4H_uPAR: BioMAP Diversity Plus: 4H Assay for Urokinase-type plasminogen activator receptor (uPAR) Biomarker Activity (AID 2283030). The note with it: primary human endothelial cells (HUVEC); actives raise or lower the signal. The essentials: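 Human umbilical vein endothelial cells in the 4H system, 24 h after chemical dosing. Cell-surface uPAR measured by ELISA, fitted in both directions versus DMSO; cytotoxicity checked by SRB total protein in parallel cultures.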

Read-out in assay [10]: Vascular endothelial growth factor receptor 2 (Homo sapiens) (UniProt P35968)
As to the kind of experiment: BSK_4H_VEGFRII: BioMAP Diversity Plus: 4H Assay for Vascular endothelial growth factor receptor 2 (VEGFR2) Biomarker Activity (AID 2283031). The note with it: primary human endothelial cells (HUVEC); actives raise or lower the signal. The essentials: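 Primary human umbilical vein endothelial cells (4H system), 24 h exposure; cell-surface VEGFR2 measured by ELISA. Bidirectional fitting versus DMSO; cytotoxicity checked in parallel by SRB total-protein staining.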

As for `CCN(Cc1cccnc1)C(=O)c1cccc(Cl)c1[C@]1(C)C(=O)N(Cc2ccc(OC)cc2OC)c2ccc(Cl)cc21`, the molecule was called inactive in [1], in [3], in assay [7] and in assay [8]. The half-maximal activity concentration (AC50) in [2] is 6.28 µM (active); in assay [4] it was 4.34 µM (active); in assay [5], 4.73 µM (active); in assay [6], 5.38 µM (active); in assay [9], 5.48 µM (active).
Take `CC/C(=C(/CC)c1ccc(O)cc1)c1ccc(O)cc1`: the call in [1] and in assay [8] was inactive. The AC50 in [2] was 20 µM (active); in assay [3], 35.1 µM (active); in [4], 8.57 µM (active); in [5] it was 20 µM (active); in [6] it was 22.8 µM (active); in [7], 33.6 µM (active). Further, the AC50 in assay [9] was 17.8 µM (active).
Regarding `CC(C)(C)c1csc(-c2cc3cc(OCc4ccccc4CC(=O)O)ccc3o2)n1`, the result in [1], in assay [4] and in assay [8] was inactive. Besides, the AC50 in assay [2] was 21.5 µM (active); in assay [3], 8.45 µM (active); in [5] it was 18.7 µM (active); in assay [6], 20 µM (active); in assay [7] it was 12.2 µM (active); in assay [9] it was 21 µM (active).
`CCCCCCCCOC(=O)c1cc(O)c(O)c(O)c1`: the AC50 in assay [1] is 55 µM (active); in [2], 20 µM (active); in [3], 33.5 µM (active); in [4], 37.5 µM (active); in [5], 17.8 µM (active); in assay [6], 15.1 µM (active). For the same molecule, the AC50 in [7] was 33.6 µM (active); in [9], 37.7 µM (active). Also, the result in assay [8] was inactive.
For the molecule `Clc1ccccc1C(c1ccccc1)(c1ccccc1)n1ccnc1`, the molecule was called inactive in assay [1]. The AC50 was 11.9 µM (active) in assay [2]; 11.8 µM (active) in [3]; 14.5 µM (active) in assay [4]; 8.64 µM (active) in assay [5]; 24.9 µM (active) in [6]; 8.78 µM (active) in [7]. Besides, the AC50 was 8.39 µM (active) in assay [8] and 18.3 µM (active) in [9].
Consider `CCO[Si](CCCNC(N)=O)(OCC)OCC`, for which the molecule was classed as inactive in assay [1], in [2], in [3], in assay [4], in [5] and in [6]. For the same molecule, the result in assay [7], in [8], in assay [9] and in assay [10] was inactive.
With `Cc1cccc2ccccc12`, the molecule was called inactive in assay [1], in [2], in assay [3], in [4], in assay [5] and in assay [6]. For the same molecule, the outcome in assay [7], in [8], in [9] and in assay [10] was inactive.
`CCCCCCCC[Si](OCC)(OCC)OCC`: the molecule was called inactive in [1], in [3], in assay [4], in [5] and in assay [7]. Further, the AC50 in assay [2] is 31.4 µM (active); in assay [6], 32.8 µM (active); in assay [8], 21 µM (active); in [9], 33.2 µM (active).
For `CN(C)C(=O)C1(N2CCCCC2)CCN(CC[C@@]2(c3ccc(Cl)c(Cl)c3)CN(C(=O)c3ccccc3)CCO2)CC1`, the outcome in [1] and in assay [8] was inactive. The half-maximal activity concentration (AC50) in assay [2] was 7.1 µM (active); in [3] it was 29.1 µM (active); in [4], 12.5 µM (active); in [5], 15.6 µM (active); in [6], 18.9 µM (active); in [7] it was 26.6 µM (active). The AC50 in assay [9] was 12.3 µM (active).
Turning to `O=C1CCC(C2CCCCC2)CC1`, the molecule was classed as inactive in [1], in assay [2], in assay [4], in assay [5], in [6] and in [7]. Besides, the result in [8] and in assay [9] was inactive. Also, the AC50 in assay [3] was 12.6 µM (active).
Take `CCCCCCCCCC(=O)O`: the molecule was classed as inactive in assay [1], in [2], in assay [3], in [4], in [5] and in [6]. The outcome in assay [7], in assay [8] and in assay [9] was inactive.
Consider `OCCO`, for which the molecule was classed as inactive in assay [1], in assay [2], in [3], in assay [4], in [5] and in assay [6]. Moreover, the outcome in [7], in assay [8] and in assay [9] was inactive.
`Cc1oc2c(NC(=O)c3c(Cl)cccc3Cl)cccc2c1C(C)(C)O`: the result in assay [1], in assay [7] and in assay [9] was inactive. The AC50 in [2] is 25 µM (active); in assay [3] it was 14.3 µM (active); in [4] it was 20.7 µM (active); in [5], 13.2 µM (active); in assay [6], 15 µM (active); in assay [8], 11.8 µM (active).
In the case of `Oc1ccc2ccccc2c1`, the molecule was called inactive in [1], in assay [2], in [3], in assay [4], in assay [5] and in [6]. Moreover, the result in assay [7], in assay [8] and in assay [9] was inactive.
For the molecule `Cc1cn([C@H]2C[C@H](N=[N+]=[N-])[C@@H](CO)O2)c(=O)[nH]c1=O`, the outcome in assay [1], in assay [2], in assay [3], in assay [4], in assay [5] and in [6] was inactive. The result in [7], in assay [8], in [9] and in assay [10] was inactive.
For the molecule `O=c1c(-c2ccc(O)cc2)coc2cc(O)cc(O)c12`, the call in [1], in [7] and in [8] was inactive. The AC50 in [2] was 25.8 µM (active); in [3], 15.3 µM (active); in [4], 39 µM (active); in assay [5] it was 17.1 µM (active); in assay [6], 14.7 µM (active); in assay [9], 14.1 µM (active).
As for `CC(C)(O)c1ccc(CNC(=O)c2cccnc2Oc2ccc3nonc3c2)cc1`, the result in assay [1], in assay [2], in assay [3], in [4], in assay [5] and in assay [6] was inactive. Also, the result in [7], in assay [8] and in assay [9] was inactive.
Regarding `CC1(C)NC(=O)N(c2ccc([N+](=O)[O-])c(C(F)(F)F)c2)C1=O`, the molecule was classed as inactive in assay [1], in [2], in assay [3], in assay [4], in assay [5] and in assay [6]. Besides, the outcome in assay [7], in assay [8] and in assay [9] was inactive.
On to `CCCCOC(=O)CC(CC(=O)OCCCC)(OC(C)=O)C(=O)OCCCC`, for which the call in assay [1], in assay [2], in assay [3], in assay [4], in assay [5] and in [6] was inactive. The outcome in assay [7], in assay [8] and in assay [9] was inactive.
